Each structure is given as a SMILES string. The source holds several records for some structures; these can differ, active in one and inactive in another. Calls of active or inactive are those of the source. The calls were made as follows: active = hit-call score of the fitted dose curve at least 0.9, where 1 is the maximum; inactive = score below 0.9.

This assay can be described thus: CCTE_Shafer_MEA_acute_interburst_interval_mean: CCTE's Neural Acute Assay for Mean Interburst Interval, Shafer Lab (AID 2284016).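 Also: percent change of mean interburst interval versus each well's own pre-dose baseline.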 As for the experimental part:
CCTE_Shafer_MEA_acute assay is conducted using Axion Biosystems 48 well microelectrode array (MEA) plates and Maestro recording system. Each well of the MEA plate contains a grid of 16 microelectrodes embedded in the culture surface. Electrically active cells, such as neurons, can be cultured over the electrodes, and electrical activity in these cells can be recorded extracellularly. The spontaneous firing of neurons is captured from each electrode on a microsecond timescale providing both temporally and spatially precise data. […] The CCTE_Shafer_MEA_acute assay uses primary cultures of rat cortical neurons. As these cultures mature over time, neural networks develop functional activity and form cohesive networks in which electrical activity can be highly coordinated. Baseline 40-minute recordings are made on days post-plating 13 or 15, followed by a secondary 40-minute recording after chemical exposure.CCTE_Shafer_MEA_acute_interburst_interval_mean is a component of the CCTE_Shafer_MEA_acute assay. It measures the average time between the start of consecutive single-electrode bursts (temporally-clustered groups of action potential firing) during a recording in a microelectrode array (MEA) using Axion Biosystems Maestro 768 channel amplifier with the AxIS adaptive spike detector. The recordings before and after chemical treatment are used to calculate a percent change in the mean inter-burst interval in each well.Data from the assay component CCTE_Shafer_MEA_acute_interburst_interval_mean was analyzed into 1 assay endpoint. This assay endpoint, CCTE_Shafer_MEA_acute_interburst_interval_mean, was analyzed in the negative analysis fitting direction relative to DMSO as the negative control and baseline of activity. Using a type of functional reporter, gain or loss-of-signal activity can be used to understand electrical activity.
Spontaneous activity in the cortical cultures was recorded using an Axion Biosystems Maestro 768 channel amplifier and Axion Integrated Studios (AxIS) v1.8 (or later) software. The amplifier recorded from all channels simultaneously (gain = 1200 x; sampling rate = 12.5 kHz/channel): raw signals were filtered with a Butterworth band-pass filter (300-5000 Hz), which filters out slower local field potentials leaving only fast potentials, i.e., "spikes", arising from extracellular currents associated with action potentials (Pine 2006; Wheeler and Nam 2011). On-line spike detection of filtered signals was conducted with the AxIS adaptive spike detector, using a threshold of 8x the root mean squared (rms) noise on each channel. Any electrodes with rms noise levels greater than 5 uV were grounded (e.g., no data were recorded). Once grounded, an electrode was grounded for the duration of the experiment. All recordings were conducted at 37 C. Wells were deemed usable if on the day of the exposure >/= 10 electrodes were active (defined as >/= 5 spikes/min). On DIV 13 or 15, a minimum of three wells from one cortical culture preparation were treated with each compound (0.03-40 uM). Prior to recording baseline activity, each mwMEA plate was placed in the Maestro at 37 C and allowed to sit for 20 min while firing rates stabilized. Baseline activity (40 min) was recorded before the addition of each compound. An additional 40 min of spontaneous activity was recorded in the presence of each compound. Changes in network parameters relative to baseline were assessed following compound treatment.
Consider `COc1ccc2sc(C(=O)Nc3nnn[nH]3)c(OC(C)C)c2c1`, for which the result was inactive. Same read-out and setting: under `Cc1[nH]cnc1C[C@H]1CCc2c(C)c3ccccc3n2C1=O` stands “inactive”; under `O=C(O)c1cc(N=Nc2ccc(S(=O)(=O)Nc3ccccn3)cc2)ccc1O`, “inactive”; under `O=C(O)CCN(C1(C(=O)NO)CCCC1)S(=O)(=O)c1ccc(Oc2ccc(F)cc2)cc1`, “inactive”. Take `O=P(OC(CCl)CCl)(OC(CCl)CCl)OC(CCl)CCl`: the AC50 (as a rule, the concentration giving half of the maximal activity seen) was 24 µM (active) and the result was inactive. Take `COc1cccc(-c2ccc(/C=C\CN3CCCCCC3)cc2Cl)c1`: the molecule was classed as inactive. In the case of `CCCCC(CC)COC(=O)CCCCCCCCC(=O)OCC(CC)CCCC` (stereo not drawn), the outcome was inactive. For `CCCCCCc1ccc(O)cc1O`, the half-maximal activity concentration (AC50) was 30.1 µM (active).

In the case of `Cn1cnc([N+](=O)[O-])c1Sc1ncnc2nc[nH]c12`, the call was inactive.

Turning to `CCCN(C1CCN(C(=O)C2CCNCC2)CC1)[C@@H]1CCc2ccc(OC)cc2C1`, the molecule was called inactive. On the same count and under the same terms, for `CC[C@H]1OC(=O)[C@H](C)[C@@H](O[C@H]2C[C@@](C)(OC)[C@@H](O)[C@H](C)O2)[C@H](C)[C@@H](O[C@@H]2O[C@H](C)C[C@H](N(C)C)[C@H]2O)[C@](C)(O)C[C@@H](C)C(=O)[C@H](C)[C@@H](O)[C@]1(C)O` the value was “inactive”. The same measure, in the same setting: under `CC(C)=CCCC(C)=CC=O` stands “inactive”.

`CCOC(=O)c1ccc(C2CCC(NC[C@H](O)COc3ccc(O)c(NS(C)(=O)=O)c3)CC2)cc1` (stereo partly drawn): the call was inactive. As for `Cn1c(=O)c2c(ncn2C)n(C)c1=O`, the molecule was classed as inactive. On the same count and under the same terms, for `On1ccccc1=S` the value was “inactive”. With `CC[C@H]1CC[C@H](NCc2cc3c(cc2OC)[C@H]2C[C@H]2C(=O)N3C)[C@H](c2ccccc2)N1`, the concentration at half-maximal activity (AC50) is 7.83 µM (active). Turning to `CCC(C)(C)C(=O)O[C@H]1C[C@@H](C)C=C2C=C[C@H](C)[C@H](CC[C@@H]3C[C@@H](O)CC(=O)O3)[C@H]21`, the call was inactive.
